Experimental data: the supplement of paper PMC10849652
Targets with a hit are over-represented here; the source holds about 8,800 in all. About 0.5% of all pairs of compound and target were hits.

What was measured:
Assay in all cases: log2 fold change, soluble protein after heating vs DMSO (PISA); higher = thermal stabilisation; K562 lysate, 10 uM; active = over 0.2 and 3.5 SD of the protein, either way, in both replicates (recomputed)
vemurafenib = compound: CCCS(=O)(=O)Nc1ccc(F)c(C(=O)c2c[nH]c3ncc(-c4ccc(Cl)cc4)cc23)c1F [vemurafenib]
Summary of the method: (§1)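 Pellets of K562 cells were dounce-homogenised in PBS pH 7.4 with 1 mM MgCl2, and the crude extract was held at 1 mg/mL protein for a 30 min treatment with 10 μM compound. Aliquots were heated for 3 min over 48°C-58°C and pooled before NP-40 was added to 0.5% at 4°C. The supernatant from 21,000xg for 90 min was quantified by TMTpro 16plex LC-MS/MS with channel sums equalised. Values are reported from duplicates as log-two fold change in thermal stability relative to solvent controls.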

[1] = compound: CCCS(=O)(=O)Nc1ccc(F)c(C(=O)c2c[nH]c3ncc(Cl)cc23)c1F
Summary of the method: as §1

barasertib = compound: CCN(CCCOc1ccc2c(Nc3cc(CC(=O)Nc4cccc(F)c4)[nH]n3)ncnc2c1)CCOP(=O)(O)O [barasertib]
Summary of the method: as §1

[2] = compound: CC[C@@H]1C(=O)N(C)c2cnc(Nc3ccc(C(=O)NC4CCN(C)CC4)cc3OC)nc2N1C1CCCC1
Summary of the method: as §1

volasertib = compound: CC[C@@H]1C(=O)N(C)c2cnc(Nc3ccc(C(=O)N[C@H]4CC[C@H](N5CCN(CC6CC6)CC5)CC4)cc3OC)nc2N1C(C)C [volasertib]
Summary of the method: as §1

[3] = compound: CCn1c(C(=O)N(C2CC2)C2CC2)cc2c3c(ncn3C)c(Nc3cc(C)n(C)n3)nc21
Summary of the method: as §1

[4] = compound: CCn1cc(-c2ccnc3[nH]c(-c4cccc(CN(C)C)c4)cc23)c(-c2ccc(NC(=O)N(C)C)cc2)n1
Summary of the method: as §1

[5] = compound: CN1CCC(CNc2ccc3ncc(-c4cccc(OC(F)(F)F)c4)n3n2)CC1
Summary of the method: as §1

saracatinib = compound: CN1CCN(CCOc2cc(OC3CCOCC3)c3c(Nc4c(Cl)ccc5c4OCO5)ncnc3c2)CC1 [saracatinib]
Summary of the method: as §1

sotrastaurin = compound: CN1CCN(c2nc(C3=C(c4c[nH]c5ccccc45)C(=O)NC3=O)c3ccccc3n2)CC1 [sotrastaurin]
Summary of the method: as §1

Measured: log2 fold change

ALDH18A1 (UniProt P54886)
inactive: vemurafenib 0.052 | [1] -0.006 | barasertib 0.033 | [2] -0.054 | volasertib -0.033 | [3] 0.036 | [4] 0.009 | [5] -0.005 | saracatinib 0.003 | sotrastaurin 0.014

ARHGAP25 isoform 4 (UniProt P42331)
inactive: vemurafenib 0.021 | [1] 0.049 | barasertib 0.081 | [2] -0.045 | volasertib -0.029 | [3] -0.032 | [4] -0.012 | [5] 0.019 | saracatinib -0.034 | sotrastaurin 0.043

AIP (UniProt O00170)
inactive: vemurafenib -0.002 | [1] 0.015 | barasertib -0.004 | [2] 0.017 | volasertib -0.004 | [3] -0.022 | [5] -0.019 | saracatinib -0.015 | sotrastaurin 0.007
active: [4] 0.514

AFF1 isoform 2 (UniProt P51825)
UniProt P51825, sequence (P51825 whole entry, looked up): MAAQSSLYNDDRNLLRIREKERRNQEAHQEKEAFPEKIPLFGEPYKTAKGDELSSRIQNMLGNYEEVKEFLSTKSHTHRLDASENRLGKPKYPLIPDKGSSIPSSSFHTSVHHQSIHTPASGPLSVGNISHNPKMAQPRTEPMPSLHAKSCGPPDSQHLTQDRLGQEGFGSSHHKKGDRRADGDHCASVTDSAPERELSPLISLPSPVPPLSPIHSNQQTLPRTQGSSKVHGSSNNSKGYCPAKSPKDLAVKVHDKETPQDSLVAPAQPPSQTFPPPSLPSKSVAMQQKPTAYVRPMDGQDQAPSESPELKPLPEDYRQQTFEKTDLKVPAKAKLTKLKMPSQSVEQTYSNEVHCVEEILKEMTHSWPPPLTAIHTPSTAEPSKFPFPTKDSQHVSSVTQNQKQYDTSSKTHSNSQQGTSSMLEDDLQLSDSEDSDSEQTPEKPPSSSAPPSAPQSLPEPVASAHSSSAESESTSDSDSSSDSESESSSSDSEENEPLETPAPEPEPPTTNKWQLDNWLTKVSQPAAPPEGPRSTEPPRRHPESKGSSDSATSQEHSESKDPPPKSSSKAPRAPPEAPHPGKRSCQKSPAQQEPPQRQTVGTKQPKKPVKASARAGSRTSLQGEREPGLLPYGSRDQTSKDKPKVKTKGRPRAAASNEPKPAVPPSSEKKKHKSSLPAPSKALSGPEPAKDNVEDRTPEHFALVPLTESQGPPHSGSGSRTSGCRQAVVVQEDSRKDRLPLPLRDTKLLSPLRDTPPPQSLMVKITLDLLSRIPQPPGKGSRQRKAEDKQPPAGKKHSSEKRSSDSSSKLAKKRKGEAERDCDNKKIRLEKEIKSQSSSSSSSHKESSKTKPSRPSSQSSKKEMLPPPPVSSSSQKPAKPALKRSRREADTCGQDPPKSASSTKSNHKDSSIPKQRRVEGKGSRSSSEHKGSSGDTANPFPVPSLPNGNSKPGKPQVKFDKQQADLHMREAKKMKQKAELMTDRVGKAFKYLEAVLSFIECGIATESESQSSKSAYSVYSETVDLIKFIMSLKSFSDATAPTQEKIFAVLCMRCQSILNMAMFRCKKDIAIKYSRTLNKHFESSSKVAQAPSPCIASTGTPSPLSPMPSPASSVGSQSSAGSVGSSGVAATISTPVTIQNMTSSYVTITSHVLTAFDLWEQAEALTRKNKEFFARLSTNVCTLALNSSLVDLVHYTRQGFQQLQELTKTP
inactive: vemurafenib -0.059 | [1] 0.007 | barasertib 0.033 | [2] 0.068 | volasertib -0.043 | [3] -0.023 | [4] -0.307 | [5] 0.125 | saracatinib -0.015 | sotrastaurin 0.029

ASNS (UniProt P08243)
inactive: vemurafenib -0.002 | [1] -0.002 | barasertib 0.025 | [2] -0.056 | volasertib -0.047 | [3] 0.005 | [4] 0.031 | [5] -0.03 | saracatinib 0.022 | sotrastaurin 0.014

ACIN1 isoform 5 (UniProt Q9UKV3)
UniProt Q9UKV3, sequence (Q9UKV3 whole entry, looked up): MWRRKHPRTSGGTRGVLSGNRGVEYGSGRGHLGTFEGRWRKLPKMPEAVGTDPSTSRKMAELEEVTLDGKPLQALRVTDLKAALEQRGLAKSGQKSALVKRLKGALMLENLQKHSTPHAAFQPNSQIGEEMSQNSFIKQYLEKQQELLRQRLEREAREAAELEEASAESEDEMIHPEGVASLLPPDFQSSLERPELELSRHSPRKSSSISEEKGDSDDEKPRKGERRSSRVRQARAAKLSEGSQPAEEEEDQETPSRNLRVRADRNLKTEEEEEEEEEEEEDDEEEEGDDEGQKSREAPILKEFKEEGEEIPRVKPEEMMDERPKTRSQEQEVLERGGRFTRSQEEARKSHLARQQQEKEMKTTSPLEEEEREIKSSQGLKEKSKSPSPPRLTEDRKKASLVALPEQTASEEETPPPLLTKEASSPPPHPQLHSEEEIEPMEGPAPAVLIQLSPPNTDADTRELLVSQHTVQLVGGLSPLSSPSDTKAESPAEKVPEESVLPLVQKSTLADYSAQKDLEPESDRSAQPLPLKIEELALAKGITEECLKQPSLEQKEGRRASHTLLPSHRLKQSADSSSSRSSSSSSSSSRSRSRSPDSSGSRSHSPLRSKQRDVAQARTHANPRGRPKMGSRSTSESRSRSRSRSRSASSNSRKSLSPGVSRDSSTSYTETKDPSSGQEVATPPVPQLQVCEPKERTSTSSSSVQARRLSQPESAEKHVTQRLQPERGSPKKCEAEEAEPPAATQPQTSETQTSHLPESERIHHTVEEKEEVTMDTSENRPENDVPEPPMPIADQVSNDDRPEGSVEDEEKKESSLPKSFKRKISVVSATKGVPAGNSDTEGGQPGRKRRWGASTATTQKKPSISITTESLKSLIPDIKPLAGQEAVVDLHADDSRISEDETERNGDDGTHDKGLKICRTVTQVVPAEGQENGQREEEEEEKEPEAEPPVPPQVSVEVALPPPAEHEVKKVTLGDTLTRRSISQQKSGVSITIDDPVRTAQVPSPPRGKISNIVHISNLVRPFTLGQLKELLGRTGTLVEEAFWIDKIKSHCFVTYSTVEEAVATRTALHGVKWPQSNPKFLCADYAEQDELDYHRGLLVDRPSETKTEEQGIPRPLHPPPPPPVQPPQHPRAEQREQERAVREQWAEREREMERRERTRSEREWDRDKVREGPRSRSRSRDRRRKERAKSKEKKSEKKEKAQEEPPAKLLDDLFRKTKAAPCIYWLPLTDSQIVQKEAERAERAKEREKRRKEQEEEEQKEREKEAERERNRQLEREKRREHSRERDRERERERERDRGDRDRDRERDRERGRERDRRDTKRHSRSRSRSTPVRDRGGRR
inactive: vemurafenib 0.014 | [1] 0.024 | barasertib 0.009 | [2] -0.016 | volasertib 0 | [3] -0.018 | [4] 0.067 | [5] -0.01 | saracatinib 0.006 | sotrastaurin 0.014

ADRM1 (UniProt Q16186)
UniProt Q16186, sequence (Q16186 whole entry, looked up): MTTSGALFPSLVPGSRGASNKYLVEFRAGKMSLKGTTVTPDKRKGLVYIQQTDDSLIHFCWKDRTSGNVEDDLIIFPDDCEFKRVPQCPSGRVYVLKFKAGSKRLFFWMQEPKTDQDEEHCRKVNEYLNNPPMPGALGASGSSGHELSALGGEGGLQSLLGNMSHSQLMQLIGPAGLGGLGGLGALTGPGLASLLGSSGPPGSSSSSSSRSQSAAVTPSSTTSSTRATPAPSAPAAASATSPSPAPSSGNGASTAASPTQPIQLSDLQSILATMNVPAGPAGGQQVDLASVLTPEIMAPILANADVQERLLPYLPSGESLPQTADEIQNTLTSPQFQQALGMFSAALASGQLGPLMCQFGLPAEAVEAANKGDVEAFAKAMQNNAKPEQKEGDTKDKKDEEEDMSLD
inactive: vemurafenib -0.01 | [1] 0.033 | barasertib 0.031 | [2] -0.026 | volasertib -0.036 | [3] 0.008 | [4] -0.024 | [5] -0.027 | saracatinib 0 | sotrastaurin 0.002

ARMCX5 (UniProt Q6P1M9)
inactive: vemurafenib 0 | [1] 0.032 | barasertib 0.007 | [2] -0.034 | volasertib -0.012 | [3] -0.027 | [4] -0.099 | [5] -0.03 | saracatinib 0.043

ACTBL2 (UniProt Q562R1)
inactive: vemurafenib -0.097 | [1] 0.089 | barasertib -0.117 | [2] 0.098 | volasertib -0.166 | [3] 0.105 | [4] 0.417 | [5] -0.023 | saracatinib -0.108 | sotrastaurin 0.049

AP1G2 (UniProt O75843)
UniProt O75843, sequence (O75843 whole entry, looked up): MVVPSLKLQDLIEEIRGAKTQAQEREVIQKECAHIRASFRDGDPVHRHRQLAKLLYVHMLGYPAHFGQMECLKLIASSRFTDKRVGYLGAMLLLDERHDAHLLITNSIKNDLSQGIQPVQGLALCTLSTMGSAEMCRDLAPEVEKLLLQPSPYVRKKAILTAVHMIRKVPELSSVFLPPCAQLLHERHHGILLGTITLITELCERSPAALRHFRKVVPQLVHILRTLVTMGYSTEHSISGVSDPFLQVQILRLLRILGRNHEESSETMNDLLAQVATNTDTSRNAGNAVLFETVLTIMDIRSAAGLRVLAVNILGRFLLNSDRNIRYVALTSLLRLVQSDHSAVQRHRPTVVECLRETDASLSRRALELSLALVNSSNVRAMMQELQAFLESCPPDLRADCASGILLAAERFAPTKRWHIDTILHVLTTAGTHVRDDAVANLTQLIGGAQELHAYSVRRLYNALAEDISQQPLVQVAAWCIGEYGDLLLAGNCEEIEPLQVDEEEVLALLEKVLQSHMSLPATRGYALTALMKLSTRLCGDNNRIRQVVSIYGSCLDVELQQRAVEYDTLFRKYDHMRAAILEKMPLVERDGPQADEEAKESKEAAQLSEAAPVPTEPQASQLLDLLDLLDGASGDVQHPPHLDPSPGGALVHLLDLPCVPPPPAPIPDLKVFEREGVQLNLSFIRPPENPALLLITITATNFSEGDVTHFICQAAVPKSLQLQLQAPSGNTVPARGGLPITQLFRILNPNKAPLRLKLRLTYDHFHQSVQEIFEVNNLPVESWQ
inactive: vemurafenib -0.057 | [1] 0.044 | barasertib 0.011 | [2] -0.014 | volasertib -0.053 | [3] -0.003 | [4] -0.007 | [5] 0.032 | saracatinib -0.032 | sotrastaurin 0.022

ADK (UniProt P55263)
active: [2] 0.458 | volasertib 0.437
inactive: vemurafenib -0.052 | [1] -0.036 | barasertib -0.054 | [3] -0.027 | [4] 0.044 | [5] 0.155 | saracatinib 0.043 | sotrastaurin 0.343

ARHGEF2 (UniProt Q92974)
inactive: vemurafenib -0.006 | [1] 0.013 | barasertib -0.002 | [2] 0 | volasertib -0.026 | [3] -0.021 | [4] -0.02 | [5] -0.003 | saracatinib 0.009 | sotrastaurin 0.027

ACSL4 (UniProt O60488)
UniProt O60488, sequence (O60488 whole entry, looked up): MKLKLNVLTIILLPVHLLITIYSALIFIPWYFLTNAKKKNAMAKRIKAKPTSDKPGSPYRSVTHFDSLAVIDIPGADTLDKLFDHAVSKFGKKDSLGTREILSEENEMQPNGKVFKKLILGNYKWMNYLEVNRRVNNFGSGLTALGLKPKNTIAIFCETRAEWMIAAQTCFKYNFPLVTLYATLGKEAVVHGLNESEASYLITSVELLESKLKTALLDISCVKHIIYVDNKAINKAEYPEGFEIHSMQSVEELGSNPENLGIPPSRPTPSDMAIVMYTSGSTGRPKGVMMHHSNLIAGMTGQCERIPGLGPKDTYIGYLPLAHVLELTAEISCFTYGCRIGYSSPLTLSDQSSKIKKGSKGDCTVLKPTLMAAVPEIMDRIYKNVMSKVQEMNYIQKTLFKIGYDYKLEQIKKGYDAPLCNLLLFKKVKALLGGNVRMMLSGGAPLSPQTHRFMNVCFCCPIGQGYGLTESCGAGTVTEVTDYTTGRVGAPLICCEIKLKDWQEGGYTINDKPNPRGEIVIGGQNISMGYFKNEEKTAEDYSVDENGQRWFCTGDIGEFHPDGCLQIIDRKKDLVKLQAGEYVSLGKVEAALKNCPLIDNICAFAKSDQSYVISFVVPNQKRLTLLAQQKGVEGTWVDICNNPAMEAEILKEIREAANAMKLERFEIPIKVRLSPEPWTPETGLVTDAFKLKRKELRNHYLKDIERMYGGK
inactive: vemurafenib 0.061 | [1] -0.007 | barasertib -0.006 | [2] -0.029 | volasertib -0.001 | [3] 0.036 | [4] 0.008 | [5] -0.02 | saracatinib 0.047 | sotrastaurin 0.043

ACSL1 (UniProt P33121)
inactive: vemurafenib 0.021 | [1] 0.023 | barasertib 0.046 | [2] -0.054 | volasertib -0.1 | [3] 0.038 | [4] -0.014 | [5] -0.242 | saracatinib -0.066 | sotrastaurin -0.002

AIMP1 isoform 2 (UniProt Q12904)
inactive: vemurafenib 0.001 | [1] 0.018 | barasertib 0.015 | [2] -0.036 | volasertib -0.057 | [3] 0.025 | [4] -0.024 | [5] -0.081 | saracatinib 0.023 | sotrastaurin -0.001

ALDH1B1 (UniProt P30837)
inactive: vemurafenib 0.008 | [1] 0.017 | barasertib -0.022 | [2] 0.029 | volasertib -0.013 | [3] -0.062 | [4] -0.015 | [5] 0.108 | saracatinib 0.011 | sotrastaurin 0.022

ANXA2 isoform 2 (UniProt P07355)
inactive: vemurafenib -0.03 | [1] -0.004 | barasertib -0.021 | [2] 0 | volasertib 0.017 | [3] 0.033 | [4] -0.003 | [5] -0.02 | saracatinib 0.013 | sotrastaurin -0.012

AKR1C3 (UniProt P42330)
inactive: vemurafenib 0.01 | [1] 0.023 | barasertib -0.033 | [2] 0.091 | volasertib -0.027 | [3] -0.05 | [4] -0.034 | [5] 0.059 | saracatinib 0.187 | sotrastaurin 0.044

ACACA isoform 4 (UniProt Q13085)
inactive: vemurafenib 0.014 | [1] 0.024 | barasertib 0.043 | [2] -0.062 | volasertib -0.085 | [3] 0.056 | [4] -0.025 | [5] -0.067 | saracatinib 0.001 | sotrastaurin 0.011

ASCC2 (UniProt Q9H1I8)
inactive: vemurafenib 0.037 | [1] 0.069 | barasertib 0.025 | [2] -0.054 | volasertib -0.024 | [3] 0.007 | [4] 0.051 | [5] -0.103 | saracatinib 0.04 | sotrastaurin 0.027

AIFM2 (UniProt Q9BRQ8)
inactive: vemurafenib -0.19 | [1] 0.091 | barasertib -0.029 | [2] -0.018 | volasertib -0.004 | [3] -0.089 | [4] -0.057 | [5] 0.149 | saracatinib -0.062 | sotrastaurin 0.036

AKR1C2 (UniProt P52895)
active: [4] -0.369
inactive: vemurafenib 0.001 | [1] 0.018 | barasertib -0.008 | [2] 0.008 | volasertib -0.018 | [3] -0.043 | [5] 0.148 | saracatinib 0.062 | sotrastaurin 0.006

ACYP1 (UniProt P07311)
inactive: vemurafenib -0.038 | [1] -0.024 | barasertib 0.024 | [2] -0.005 | volasertib 0.032 | [3] 0.006 | [5] -0.082 | saracatinib 0.003 | sotrastaurin -0.032
active: [4] 0.284

ABHD11 (UniProt Q8NFV4)
inactive: vemurafenib 0.062 | [1] -0.051 | barasertib 0.093 | [2] -0.029 | volasertib -0.082 | [3] 0.028 | [4] -0.109 | [5] 0.024 | saracatinib -0.026 | sotrastaurin -0.016

ARAP1 (UniProt Q96P48)
inactive: vemurafenib -0.014 | [1] 0.006 | barasertib 0.013 | [2] -0.034 | volasertib -0.085 | [3] 0.029 | [4] -0.076 | [5] 0.015 | saracatinib -0.001 | sotrastaurin 0.006

AKR1B1 (UniProt P15121)
inactive: vemurafenib 0.006 | [1] 0.024 | barasertib 0.02 | [2] 0.072 | volasertib -0.015 | [3] 0.008 | [4] -0.054 | [5] 0.116 | saracatinib 0.065 | sotrastaurin -0.012

ANKRD30B (UniProt Q9BXX2)
inactive: vemurafenib 0.136 | [1] 0.024 | barasertib 0.047 | [2] 0.012 | volasertib 0.003 | [3] -0.055 | [5] 0.281 | saracatinib 0.04
active: [4] -0.755

ACLY (UniProt P53396)
inactive: vemurafenib 0.017 | [1] 0.01 | barasertib -0.003 | [2] -0.035 | volasertib -0.031 | [3] -0.003 | [4] -0.049 | [5] 0.026 | saracatinib -0.007 | sotrastaurin 0.016

AK2 (UniProt P54819)
inactive: vemurafenib 0.014 | [1] 0.062 | barasertib -0.013 | [2] 0.029 | volasertib 0.013 | [3] -0.009 | [4] 0.119 | [5] -0.008 | saracatinib -0.015 | sotrastaurin -0.038

AKAP8L (UniProt Q9ULX6)
UniProt Q9ULX6, sequence (Q9ULX6 whole entry, looked up): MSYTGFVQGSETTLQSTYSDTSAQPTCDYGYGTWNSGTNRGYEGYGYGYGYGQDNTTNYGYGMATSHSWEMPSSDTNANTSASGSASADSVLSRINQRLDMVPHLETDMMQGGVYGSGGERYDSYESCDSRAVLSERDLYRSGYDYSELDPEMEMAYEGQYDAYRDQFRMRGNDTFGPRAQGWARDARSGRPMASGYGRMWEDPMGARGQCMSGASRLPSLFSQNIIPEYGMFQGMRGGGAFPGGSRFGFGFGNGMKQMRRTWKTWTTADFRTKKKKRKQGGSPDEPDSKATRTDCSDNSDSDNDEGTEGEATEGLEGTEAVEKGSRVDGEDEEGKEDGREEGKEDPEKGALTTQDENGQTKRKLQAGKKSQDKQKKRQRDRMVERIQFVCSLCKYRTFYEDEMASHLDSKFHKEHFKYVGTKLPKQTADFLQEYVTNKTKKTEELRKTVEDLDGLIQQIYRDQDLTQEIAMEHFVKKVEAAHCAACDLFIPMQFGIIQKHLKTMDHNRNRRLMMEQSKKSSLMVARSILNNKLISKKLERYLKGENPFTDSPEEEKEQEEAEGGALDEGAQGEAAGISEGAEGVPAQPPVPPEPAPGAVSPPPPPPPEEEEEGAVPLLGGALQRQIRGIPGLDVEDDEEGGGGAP
inactive: vemurafenib -0.003 | [1] 0.033 | barasertib -0.066 | [2] -0.036 | volasertib -0.042 | [3] 0.019 | [4] -0.042 | [5] -0.01 | saracatinib 0.002 | sotrastaurin 0.013
